{"source": "PubChem BioAssay AID540327", "about": "(National Center for Advancing Translational Sciences (NCATS), 2011)", "target": "Ubiquitin carboxyl-terminal hydrolase 1 (Homo sapiens) (UniProt O94782)", "sequence (O94782 whole entry, looked up)": "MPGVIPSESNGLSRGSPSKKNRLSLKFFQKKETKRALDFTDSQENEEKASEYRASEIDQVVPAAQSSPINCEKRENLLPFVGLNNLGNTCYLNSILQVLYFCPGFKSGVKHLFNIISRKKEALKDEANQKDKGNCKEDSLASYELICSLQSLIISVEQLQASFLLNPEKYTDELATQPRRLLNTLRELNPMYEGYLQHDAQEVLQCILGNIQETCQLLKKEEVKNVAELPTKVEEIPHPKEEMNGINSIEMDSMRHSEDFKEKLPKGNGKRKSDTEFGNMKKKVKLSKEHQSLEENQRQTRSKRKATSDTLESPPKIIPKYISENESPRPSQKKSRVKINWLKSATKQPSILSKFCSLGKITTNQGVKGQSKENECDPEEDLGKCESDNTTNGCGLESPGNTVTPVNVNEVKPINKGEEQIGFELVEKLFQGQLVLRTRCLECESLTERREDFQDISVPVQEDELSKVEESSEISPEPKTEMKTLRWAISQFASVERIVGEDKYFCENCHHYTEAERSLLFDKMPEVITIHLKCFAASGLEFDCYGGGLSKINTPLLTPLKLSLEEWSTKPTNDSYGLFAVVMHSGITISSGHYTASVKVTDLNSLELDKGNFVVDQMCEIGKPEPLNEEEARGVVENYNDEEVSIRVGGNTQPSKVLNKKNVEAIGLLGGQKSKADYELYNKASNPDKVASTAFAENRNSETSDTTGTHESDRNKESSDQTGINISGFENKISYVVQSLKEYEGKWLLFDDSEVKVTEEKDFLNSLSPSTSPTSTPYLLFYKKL", "experiment": "Inhibitors of USP1/UAF1: Hit Validation in Primary Assay", "conditions": "Ub-Rhodamine cleavage, fluorescence kinetic read", "from_the_text": "Deubiquitinating enzymes (DUBs) are a class of enzymes that can cleave isopeptide bond formed between the C-terminal carboxylate of ubiquitin and a lysine side-chain amino group on the target protein. Among them, ubiquitin specific proteases (USPs) constitute the largest DUB family. Human USPs are emerging as promising targets for pharmacological intervention because of their connection to a number of human diseases, including prostate, colon and breast cancer (1, 2), pediatric acute lymphoblastic leukemia (3), and familial cylindromatosis (4). The advantage of inhibiting USPs lies in the potential specificity of therapeutic intervention that can lead to better efficacy and reduce nonspecific side effects. […] This miniaturized assay has a fluorescent read-out and is used to screen the NIH Molecular Libraries Small Molecule Repository (MLSMR) in order to identify a small molecule that inhibits USP1. […]\n3 microliters of reagents (buffer in columns 3 and 4 as negative control and 1nM USP1/UAF1 complex in columns 1, 2, and 5-48) are dispensed into Greiner black solid bottom 1536-well assay plates. […] The plates are immediately centrifuged at 1000 rpm for 15 seconds, and subsequently transferred to a ViewLux high-throughput CCD imager (PerkinElmer) wherein kinetic measurements of fluorescence are acquired using 480 nm excitation/540 nm emission filter set (6 reads every 60 seconds, see Table 1). […]", "note": "The list shows a part of the results. Inconclusive results are not listed. Activity calls are given as the source filed them. Calls come from the whole dose curve; as a rule, active = well fitted inhibition curve with a large enough effect; inconclusive = small, poorly fitted or top-dose-only effect; inactive = flat fitted curve, though single readings scatter.", "data": [{"smiles": "CC(=O)c1c(O)c(C)c(O)c(Cc2c(O)c3c(c(C(=O)/C=C/c4ccccc4)c2O)OC(C)(C)C=C3)c1O", "values": [{"measurement": "Potency", "value": "41.8 µM (active)"}]}]}
